Screening data deposited in PubChem BioAssay by Sanford-Burnham Center for Chemical Genomics.
MPTP inh: blocks calcium-induced mitochondrial swelling. isolated mouse mitochondria, Ca2+ swelling absorbance, 30 min. inhibition, % at 10 µM. 360,000 compounds, 1.4% hits. AID 602449;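 active = inhibition of 50% or more, scaled per plate between neutral and stimulator controls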;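 also: 0% = DMSO wells given calcium and 100% = 1 mM EGTA wells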
FAS TE block: blocks the thioesterase domain of human fatty acid synthase | inhibition, % at 15 µM | P49327 | 360,000 compounds, 0.67% hits | recombinant FAS-TE, OMFH fluorogenic substrate, fluorescence endpoint | AID 602261;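 active = compounds whose normalised, plate-corrected inhibition of enzyme fluorescence in the single-dose primary screen is 50% or more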;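 also: 0% = DMSO with enzyme and 100% = substrate without enzyme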
NR3A LBD binder: modulators (binders) of human NR3A ligand-binding domain | 340,000 compounds, 2.5% hits | AID 1259313 | Tm shift relative to glycine control, % at 25 µM | NR3A LBD differential scanning fluorimetry, Tm shift; 0% = protein alone, 100% = glycine-bound protein;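 active = melting temperature shift of at least 10% of the positive control shift, at one fixed dose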
pCIP destab: p/CIP protein destabilization; Q05BA5; decrease of EGFP signal, % at 10 µM; F442A p/CIP-EGFP cells, EGFP fluorescence, 16 h; 290,000 compounds, 0.01% hits;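 active = EGFP signal decrease of at least 30% at 10 µM or well 3 SD below plate mean, unless failing retest; inactive = the rest, including hits failing retest or dose response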
beta cell repl: inducers of beta-cell replication in MIN6 cells; AID 2380; 330,000 compounds, 0.29% hits; MIN6 cells proliferation, ATPlite luminescence, 48 h; cells starved in 0.2% serum; 100% = growth in 10% serum; proliferation, % at 10 µM;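 active = compounds whose signal lies at least 3.5 SD above the mean of all wells on their plate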;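 also: 0% = DMSO-treated cells in low-serum medium and 100% = 10% serum control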
FAS-TE inh conf: FAS thioesterase (human) inhibition, confirmation. shares compounds with FAS TE block. recombinant FAS-TE, OMFH fluorogenic substrate, fluorescence. inhibition, % at 15 µM. 2,300 compounds, 45% hits. AID 624325;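 active = compounds inhibiting the enzyme by at least 50% at 15 µM in any one of the replicates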;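 also: 0% = enzyme with DMSO only and 100% = wells lacking enzyme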
* marks the source's active call; other numbers are inactive results; / = no result shown. A selection: hits, their analogues and other compounds. The true share with any hit is near 4.1%.

SMILES	MPTP inh	FAS TE block	NR3A LBD binder	pCIP destab	beta cell repl	FAS-TE inh conf
CCOC(=O)c1ccccc1NS(=O)(=O)c1ccc(C)cc1	3	18	0	-1	1	/
Cc1ccc(S(=O)(=O)c2c(N)n(Cc3ccco3)c3nc4ccccc4nc23)cc1C	12	9	7	-23	-3	/
COc1cc(/C=C/C(=O)Nc2ccc(N3CCCCC3)c(S(=O)(=O)Nc3ccccc3Cl)c2)cc(OC)c1OC	5	58*	2	-3	-1	12
C=CCn1c(=N)c(S(=O)(=O)c2ccc(C)c(C)c2)cc2c(=O)n3ccccc3nc21	0	54*	-13	-7	2	-14
CSc1ccc(COC(=O)c2cc([N+](=O)[O-])ccc2N2CCOCC2)cc1	-1	66*	2	/	-7	57*
O=C(Nc1ccccc1C(=O)Nc1nnc(C(F)(F)F)s1)c1ccccc1	1	53*	4	-20	-4	46*
Cc1cnc(C(=O)Nc2ccc(OC(F)(F)F)cc2)cn1	1	-2	-1	-19	-1	/
O=[N+]([O-])c1cc(-c2nnc(Nc3ccccc3)c3ccccc23)ccc1N1CCOCC1	10	63*	-4	-3	-5	15
COc1ccc([N+](=O)[O-])cc1/C=N/NC(=O)CNC(=O)c1cccc(F)c1	-17	70*	-19	-4	0	75*
O=C1CCCC2=C1C(c1ccccc1)C1C(=O)c3ccccc3C1=N2 (stereo not given)	4	-6	-10	-2	0	/
COc1ccc(/C=C(/NC(=O)c2ccc(OC)c(OC)c2)C(=O)NCCc2c[nH]c3ccccc23)cc1	1	-3	1	-17	0	/
CCCCNC(=O)C(NC(=O)c1cnc(C)cn1)C(=O)c1ccccc1 (stereo not given)	0	/	/	/	/	/
COc1ccc(/C=N/NC(=O)c2cc(C)oc2C)cc1OCc1ccccc1	-1	16	-11	-6	1	/
[O-][n+]1onc2c1CCc1c-2nc(-c2ccccc2)n1OCc1ccccc1	-12	5	0	-12	0	/
COc1ccc(C)cc1S(=O)(=O)N(CC(=O)Nc1cc([N+](=O)[O-])ccc1C)c1ccc(C)c(C)c1	0	65*	-4	4	-2	19
CCc1nc2ccc(C(=O)NCCNC(C)=O)cn2c1N(C)CCCc1ccccc1	-1	-4	/	/	/	/
O=C(Nc1c(-c2ccc(Cl)cc2)[nH][nH]c1=O)c1ccc(Br)cc1	1	36	/	/	/	/
CCNC(=O)C1(C)CCN(C(=O)c2ccccc2OC)C1 (stereo not given)	2	-4	/	/	/	/
CCOC(=O)/C(C#N)=C/c1c(N2CCN(Cc3ccc4c(c3)OCO4)CC2)nc2c(C)cccn2c1=O	4	51*	-2	1	-1	0
CC(=O)c1ccc2c(c1)N(Cc1ccc3ccccc3c1)C(=O)C(C)S2 (stereo not given)	1	27	/	/	/	/
Cn1c(NCCN2CCCC2)nc2cc(-c3cccc(C(F)(F)F)c3)sc2c1=O	0	-8	/	/	/	/
O=C(COC(=O)c1cc([N+](=O)[O-])ccc1Cl)NC1CCCC1	0	80*	-1	8	3	87*
COc1ccc(C(=O)C(C)N(C(=O)c2ccc(Cl)cc2Cl)N2C(=O)C3C4C=CC(C4)C3C2=O)cc1 (stereo not given)	-2	60*	-1	0	-6	9
CCCCOc1ccc(/C=N/NC(=O)c2nnn(-c3nonc3N)c2CN2CCCCCC2)cc1	2	23	0	/	-7	/
CCc1ccc(NC(=O)C(C)OC(=O)c2cccc(S(=O)(=O)N3CCc4ccccc4C3)c2)cc1 (stereo not given)	9	52*	-22	-2	-4	20
SMILES	MPTP inh	FAS TE block	NR3A LBD binder	pCIP destab	beta cell repl	FAS-TE inh conf
CCN(CC(=O)Nc1cccc(OC)c1)C(=O)C1CCN(C(=O)Nc2ccccc2)CC1	2	1	-2	3	2	/
CCCNC(=O)C1(C)CCN(C(=O)c2cccc(C#N)c2)C1 (stereo not given)	-2	-7	/	/	/	/
O=C(Cc1cccc2c(=O)cc(-c3ccccc3)oc12)OCCN1CCOCC1	0	-4	/	/	/	/
O=C(Cn1cc([N+](=O)[O-])cn1)N1CCN(c2ccccc2)CC1	0	13	0	1	-1	/
CCC(C)NC(=O)CSc1nc2c(sc(=S)n2Cc2ccco2)c(=O)n1-c1ccccc1 (stereo not given)	5	51*	-8	-1	-4	53*
CCOc1ccc(NC(=S)NCc2nc3ccccc3[nH]2)cc1	0	0	-3	17	0	/
O=c1c(-c2nc3ccccc3o2)c2oc3ccccc3n2c2ccccc12	/	/	/	-22	/	/
COc1ccc(-c2nn(-c3ccccc3)cc2/C=N/NC(=S)NC(C)C)cc1OC	2	56*	1	-6	-3	15
Cc1cc(NC(=O)c2ccccc2NS(=O)(=O)c2c(C)c(C)cc(C)c2C)no1	49	-2	7	-24	-4	/
O=C(Nc1ccc2c(c1)OCO2)c1ccc2sc([C@@H]3O[C@H](CO)[C@H](O)[C@H](O)[C@H]3O)nc2c1	-1	-7	/	/	/	/
O=S1(=O)N[C@@H](Cc2ccccc2)COc2cc(N3CCSCC3)ccc21	-1	4	/	/	/	/
CCNc1ccc(C(=O)N/N=C/c2c(C)nn(-c3ccccc3)c2N2CCCC2)cc1[N+](=O)[O-]	2	70*	3	-4	0	22
CCOC(=O)c1cc2c(=O)n3ccccc3nc2n(C(C)C)c1=NC(=O)c1c(-c2c(F)cccc2Cl)noc1C	2	94*	-33	-5	-5	4
Cc1ccn2c(=O)nc(SCC(=O)N3N=C(c4cccs4)CC3c3ccc(F)cc3)nc2c1 (stereo not given)	-1	54*	0	/	-1	46*
CCS(=O)(=O)c1ccc(-c2csc(-c3ccccc3Cl)n2)c(Cl)c1Cl	0	72*	0	7	-2	11
COc1ccccc1-c1cc(SC)c(C#N)c(=O)o1	3	55*	2	-3	-3	47*
Cc1nn(-c2ccc([N+](=O)[O-])cc2)c2c1C(c1cccc(Br)c1)N1C(=N2)C(=O)Nc2ccccc21 (stereo not given)	1	70*	6	-8	-6	-37
COc1ccc([C@H]2CC(=O)C=C(c3ccc(C)c([N+](=O)[O-])c3)C2)cc1	-1	76*	2	/	-5	81*
COc1ccc2nc(NC(=O)c3ccc([N+](=O)[O-])o3)sc2c1	2	58*	2	-19	-5	51*
C[C@H](NC(=O)c1nc[nH]c1C(=O)N[C@@H](CCCCNC(=O)OC(C)(C)C)C(=O)OC(C)(C)C)C(=O)OCc1ccccc1	2	87*	-6	-14	-7	74*
